Source: the supplement of paper PMC6555819

Tests used:
Assay in all cases: PBM binding z-score (relative to random genomic background probes); higher = stronger binding; sequences stand for … in GC…GCGATTGACAGCGTAGAATGAAGG
[1] = tested on: PPARg:RXRa DBDmut IVT, anti-RXR (DBD mutation: RXRa K156A/R161A, NR concentration 270 nM, RXRa partner concentration 90 nM)
How it was run: (§1)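 Binding buffer was PBS pH 7.4 with 2% milk, 0.02% Triton X-100, 1 mM DTT, 0.2 mg/mL BSA and 0.4 mg/ml salmon testes DNA. In it, ligand-free nuclear receptor dimers were incubated 1 h on custom Agilent 4×180K protein-binding microarrays carrying double-stranded probes. Antibodies against each partner (one per run) detected binding, and z-scores were calculated against random background probes after regression normalization of scanned fluorescence.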

[2] = tested on: PPARg:RXRa IVT, anti-PPARg (NR concentration 270 nM, RXRa partner concentration 90 nM)
How it was run: as §1

[3] = tested on: PPARg DBDmut:RXRa IVT, anti-PPARg (DBD mutation: PPARg1 K132A/R137A, NR concentration 270 nM, RXRa partner concentration 90 nM)
How it was run: as §1

[4] = tested on: PPARg DBDmut IVT, anti-PPARg (DBD mutation: PPARg1 K132A/R137A, NR concentration 270 nM)
How it was run: as §1

[5] = tested on: PPARg homodimer (NR concentration 180 nM)
How it was run: as §1

[6] = tested on: PXR:RXRa (NR concentration 270 nM, RXRa partner concentration 90 nM)
How it was run: as §1

[7] = tested on: PXR homodimer (NR concentration 270 nM)
How it was run: as §1

[8] = tested on: RARa:RXR (NR concentration 270 nM, RXRa partner concentration 90 nM)
How it was run: as §1

[9] = tested on: RARa homodimer (NR concentration 270 nM)
How it was run: as §1

[10] = tested on: RARb homodimer (NR concentration 270 nM)
How it was run: as §1

[11] = tested on: RARg:RXRa (NR concentration 270 nM, RXRa partner concentration 90 nM)
How it was run: as §1

[12] = tested on: RARg homodimer (NR concentration 270 nM)
How it was run: as §1

[13] = tested on: RXRa DBDmut IVT, anti-RXR (DBD mutation: RXRa K156A/R161A, NR concentration 90 nM)
How it was run: as §1

[14] = tested on: RXRa homodimer (NR concentration 180 nM)
How it was run: as §1

[15] = tested on: THRa:RXRa (NR concentration 90 nM, RXRa partner concentration 90 nM)
How it was run: as §1

[16] = tested on: THRa homodimer (NR concentration 90 nM)
How it was run: as §1

[17] = tested on: VDR:RXRa (NR concentration 270 nM, RXRa partner concentration 90 nM)
How it was run: as §1

[18] = tested on: VDR homodimer (NR concentration 270 nM)
How it was run: as §1

CAGCCTAGGTGAGGGCCAGTATAGGAGGAACGTT was tested, and the PBM binding z-score [1] was 0.681, the PBM binding z-score [2] was 0.776 and the PBM binding z-score [3] was -0.889. For the same sequence, the PBM binding z-score [4] was -1.52, the PBM binding z-score [5] was -0.00134 and the PBM binding z-score [6] was -0.652. The PBM binding z-score [7] was -0.633, the PBM binding z-score [8] was -0.402 and the PBM binding z-score [9] was -0.758. The PBM binding z-score [10] was 0.105, the PBM binding z-score [11] was -0.107 and the PBM binding z-score [12] was 0.177. For the same sequence, the PBM binding z-score [13] was -0.941, the PBM binding z-score [14] was -0.128 and the PBM binding z-score [15] was 0.00456. For the same sequence, the PBM binding z-score [16] was -0.223, the PBM binding z-score [17] was -0.634 and the PBM binding z-score [18] was -0.734.
For CCGACGGGGGCAAGGTTACCATAACGCACAGCCA, the PBM binding z-score [1] was 1.63, the PBM binding z-score [2] was 2.94 and the PBM binding z-score [3] was 2.07. The PBM binding z-score [4] was 2.52, the PBM binding z-score [5] was 1.9 and the PBM binding z-score [6] was 2.63. For the same sequence, the PBM binding z-score [7] was 0.67, the PBM binding z-score [8] was 3.36 and the PBM binding z-score [9] was 0.881. It also gave a PBM binding z-score [10] of 2.54, a PBM binding z-score [11] of 3.79 and a PBM binding z-score [12] of 3.51. The PBM binding z-score [13] was 2.32, the PBM binding z-score [14] was 3.35 and the PBM binding z-score [15] was 3.09. It also gave a PBM binding z-score [16] of 1.26 and a PBM binding z-score [18] of 1.78.
For CCTACTGGGCCAAGGTCTTTGATCAGTCAAAGCA, the PBM binding z-score [1] was 3.2, the PBM binding z-score [2] was 3.33 and the PBM binding z-score [3] was -0.858. It also gave a PBM binding z-score [4] of -1.46, a PBM binding z-score [5] of 0.00705 and a PBM binding z-score [6] of -0.407. The PBM binding z-score [7] was -0.601, the PBM binding z-score [8] was -0.344 and the PBM binding z-score [9] was -0.879. For the same sequence, the PBM binding z-score [10] was 0.263, the PBM binding z-score [11] was -0.131 and the PBM binding z-score [12] was -0.0886. It also gave a PBM binding z-score [13] of -1, a PBM binding z-score [14] of -0.568 and a PBM binding z-score [15] of 0.0825. For the same sequence, the PBM binding z-score [16] was -0.301, the PBM binding z-score [17] was -0.509 and the PBM binding z-score [18] was -0.659.
Work on CGAACTAGGTCAGAACAGGACAGTTAAGGATGAT yielded a PBM binding z-score [1] of 7, a PBM binding z-score [2] of 7.32 and a PBM binding z-score [3] of 3.55. For the same sequence, the PBM binding z-score [4] was 1.83, the PBM binding z-score [5] was 1.49 and the PBM binding z-score [6] was 1.15. It also gave a PBM binding z-score [7] of 0.458, a PBM binding z-score [8] of 1.41 and a PBM binding z-score [9] of 0.874. For the same sequence, the PBM binding z-score [10] was 2.09, the PBM binding z-score [11] was 2.45 and the PBM binding z-score [12] was 3.49. It also gave a PBM binding z-score [13] of 0.671, a PBM binding z-score [14] of 1.3 and a PBM binding z-score [15] of 3.48. The PBM binding z-score [16] was 0.637, the PBM binding z-score [17] was 1.02 and the PBM binding z-score [18] was 0.142.
CCTACTGGGCCATTCAGAGGTCATTGATCATATG gave a PBM binding z-score [1] of 4.59, a PBM binding z-score [2] of 4.4 and a PBM binding z-score [3] of 0.046. The PBM binding z-score [4] was 0.818, the PBM binding z-score [5] was 2.59 and the PBM binding z-score [6] was 4.8. For the same sequence, the PBM binding z-score [7] was 2.3, the PBM binding z-score [8] was 4.59 and the PBM binding z-score [9] was 0.867. It also gave a PBM binding z-score [10] of 3.93, a PBM binding z-score [11] of 4.35 and a PBM binding z-score [12] of 2.99. For the same sequence, the PBM binding z-score [13] was 1.44, the PBM binding z-score [14] was 3.55 and the PBM binding z-score [15] was 3.14. It also gave a PBM binding z-score [16] of 1.18 and a PBM binding z-score [18] of 3.37.
CTCGAAAGGTCGGTTGAGGTGACTATACGGATAA gave a PBM binding z-score [1] of 0.163, a PBM binding z-score [2] of 1.15 and a PBM binding z-score [3] of 0.145. It also gave a PBM binding z-score [4] of 0.106, a PBM binding z-score [5] of 0.89 and a PBM binding z-score [6] of 3.61. The PBM binding z-score [7] was 0.00293, the PBM binding z-score [8] was 2.11 and the PBM binding z-score [9] was 0.415. For the same sequence, the PBM binding z-score [10] was 2.54, the PBM binding z-score [11] was 3.04 and the PBM binding z-score [12] was 2.85. It also gave a PBM binding z-score [13] of 0.99, a PBM binding z-score [14] of 2.76 and a PBM binding z-score [15] of 5.16. The PBM binding z-score [16] was 1.68, the PBM binding z-score [17] was 2.77 and the PBM binding z-score [18] was 0.829.
TAGCCTAGGTCCTTCAGGGGCCAGTATAGAAAGC was tested, and the PBM binding z-score [1] was -1.03, the PBM binding z-score [2] was -0.0823 and the PBM binding z-score [3] was -0.672. For the same sequence, the PBM binding z-score [4] was 0.051, the PBM binding z-score [5] was -0.932 and the PBM binding z-score [6] was -0.686. The PBM binding z-score [7] was -0.979, the PBM binding z-score [8] was -0.334 and the PBM binding z-score [9] was -0.852. It also gave a PBM binding z-score [10] of 0.357, a PBM binding z-score [11] of 0.825 and a PBM binding z-score [12] of 0.108. The PBM binding z-score [13] was -1.03, the PBM binding z-score [14] was -0.259 and the PBM binding z-score [15] was 0.402. The PBM binding z-score [16] was -0.799 and the PBM binding z-score [18] was -0.422.
In the case of ACTAGCAGGCCAAGAGTCACTCAAGATTAGTCCG, the PBM binding z-score [1] is reported as 0.813, the PBM binding z-score [2] is reported as 0.847 and the PBM binding z-score [3] is reported as -0.175. The PBM binding z-score [4] was -0.385, the PBM binding z-score [5] was 0.631 and the PBM binding z-score [6] was -0.105. For the same sequence, the PBM binding z-score [7] was -0.185, the PBM binding z-score [8] was 0.354 and the PBM binding z-score [9] was -0.112. The PBM binding z-score [10] was 0.0309, the PBM binding z-score [11] was 0.304 and the PBM binding z-score [12] was 0.413. The PBM binding z-score [13] was -0.426, the PBM binding z-score [14] was 0.599 and the PBM binding z-score [15] was 0.162. The PBM binding z-score [16] was -0.533 and the PBM binding z-score [18] was -0.0236.
